# Measurements reported in PubChem BioAssay (NCATS).
# Unmarked numbers belong to inactive results. Records with an inconclusive call do not appear. Activity calls are given as the source filed them. Unless noted, calls come from the whole dose curve; as a rule, active = well fitted curve in either direction with a large enough effect (not every such curve was filed as active); inconclusive = small, poorly fitted or top-dose-only effect, or another doubt; inactive = flat fitted curve, though single readings scatter.
# Columns and labels:
# [1] = target: Lysosomal acid glucosylceramidase (Homo sapiens) (UniProt P04062); assay: Glucocerebrosidase-p2 (AID 348; in the data active = potency below about 10 µM; note: potency is the fitted concentration of half-maximal effect); conditions: purified GBA, blue fluorogenic substrate, 40 min
# In short: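 Compounds titrated from 0.6 nM upwards against 0.2 nM enzyme in pH 5.9 citric acid/KH2PO4, taurocholate, tween-20; blue fluorogenic substrate 80 uM, 40 min room temperature, stopped and read Ex 365/Em 440 for AC50.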
# [2] = AP1 Signaling Pathway (AID 357); conditions: ME-180 AP-1-bla reporter, EGF-induced, beta-lactamase ratio, 5 h; at 7.69 µM (top of the series) unless noted; note: % is set by controls: 0 for no effect and ±100 for the full control effect
# In short: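 AP-1-bla ME-180 cells with beta-lactamase reporter under AP-1 response element, stimulated with EC50 EGF; compounds titrated, 5 hours at 37 degrees Celsius. CCF4 read at 460/530 nm ratio; positive and negative modulators judged by AC50.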
# [3] = NFAT Signaling Pathway (AID 444); conditions: Jurkat NFAT-bla M1, carbachol, beta-lactamase ratio, 5 h; at 7.69 µM (top of the series) unless noted;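 note: carbachol stimulus at about its EC50 of 1 µM final; % is set by controls: 0 for no effect and ±100 for the full control effect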
# In short: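 Jurkat cells with NFAT-driven β-lactamase reporter and co-expressed M1 receptor, stimulated with carbachol (final 1 uM, ~EC50), compound titration, 5 h at 37 °C. CCF4 loaded 1 h at RT; 460/530 nm ratio gave %activity and AC50.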
# [4] = Stat Signaling Pathway (AID 446); conditions: ME-180 (cervical carcinoma) SIE beta-lactamase reporter, IL-6 stimulated, 5 h; at 7.69 µM (top of the series) unless noted;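 note: ME-180 cervical cancer cells given 40 pM IL-6 alongside compound; SIE-controlled beta-lactamase reporter measured as 460/530 nm FRET emission ratio; % is set by controls: 0 for no effect and ±100 for the full control effect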
# In short: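 IL-6/STAT signaling read in ME-180 cells via an SIE beta-lactamase reporter. Stimulus was 40 pM IL-6 (its AC50) for 5 hrs, so both activation and inhibition register.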
# [5] = target: Glucocorticoid receptor (Homo sapiens) (UniProt P04150); assay: GR-EFC Redistribution (AID 451; calls by dose curve; note: potency is the fitted concentration of half-maximal effect); conditions: CHO-K1 GR-EFC translocation, beta-gal luminescence, 2 h
# In short: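 CHO-K1 cells expressing nuclear EA and GR-ED fragments of b-gal; compounds titrated up to 46 uM final, 2 h at 37 C. GR nuclear translocation read as complemented b-gal luminescence after 1 h RT detection.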
# [6] = target: Mitogen-activated protein kinase 10 (Mus musculus) (UniProt Q61831); assay: JNK3 AlphaScreen Assay (AID 530); conditions: JNK3 lysate, c-Jun phosphorylation; series mostly up to 57.1 µM;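 note: kinase came from lysate of stimulated human HepG2 cells; signal reports phosphorylation of biotinylated GST-cJun 1-79 at Ser73 with 10 µM ATP; % is set by controls: 0 for no effect and ±100 for the full control effect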
# In short: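 Pre-activated (IL-1β/TNFα) JNK3 in HepG2 lysates phosphorylates biotin-GST-cJun(1-79), 10 uM ATP; anti-phospho-cJun(Ser73) AlphaScreen read at room temperature, pH 7.6 Tris buffer. Compounds pre-incubated 15 min as titrations.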
# [7] = target: 3',5'-cyclic-AMP phosphodiesterase 4B (Homo sapiens) (UniProt Q07343); assay: qHTS Assay for Inhibitors of PDE-IV (AID 607; active = well fitted activation curve with a large enough effect in the main read-out, with a control signal flat, not every such curve was filed as active; note: % of control where 0% means no effect); conditions: HEK293 ACTOne CNG channel cells, membrane potential fluorescence; series mostly up to 22.9 µM
# In short: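 Live HEK293 cells with a modified cyclic nucleotide-gated (CNG) channel report intracellular cAMP via membrane-potential dye fluorescence (ex 535/em 590 nm). Endogenous PDE-IV was targeted. Compounds were tested at up to 22.9 uM final; RO 20-1724 100 uM served as control.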
# [8] = Primary qHTS for small molecule stabilizers of the endoplasmic reticulum resident proteome: Secreted ER Calcium Modulated Protein (SERCaMP) assay (AID 1508630; active = well fitted curve in the direction sought with a large enough effect; an effect the other way counts as inactive or inconclusive; note: % is set by controls: 0 for no effect and ±100 for the full control effect); conditions: SH-SY5Y GLuc-SERCaMP (Gaussia luciferase released on ER calcium loss) secretion, thapsigargin, luminescence; series mostly up to 38.4 µM
# In short: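 GLuc-SERCaMP-expressing SH-SY5Y cells, pretreated 16 h with compound, are challenged with thapsigargin to empty ER calcium stores; after 4 h, coelenterazine is added directly to the medium and luminescence is imaged.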
# [9] = target: Cytochrome P450 3A4 (Homo sapiens) (UniProt P08684); assay: qHTS Assay for Activators of Cytochrome P450 3A4 (AID 885; active = well fitted curve in the direction sought with a large enough effect; an effect the other way counts as inactive or inconclusive; note: nearly all actives have a fitted effect of over 65% in size; note: potency is the fitted concentration of half-maximal effect); conditions: recombinant CYP3A4, Luciferin-PPXE luminescence, 60 min; series mostly up to 57.1 µM
# In short: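 Quantitative HTS format: compounds preincubated with 20nM human CYP3A4 and Luciferin-PPXE substrate at KM, reaction started by NADPH regeneration, stopped after 60 min, luciferase luminescence read 20 min later.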
# Cytochrome P450 3A4 (Homo sapiens), sequence (P08684 whole entry, looked up): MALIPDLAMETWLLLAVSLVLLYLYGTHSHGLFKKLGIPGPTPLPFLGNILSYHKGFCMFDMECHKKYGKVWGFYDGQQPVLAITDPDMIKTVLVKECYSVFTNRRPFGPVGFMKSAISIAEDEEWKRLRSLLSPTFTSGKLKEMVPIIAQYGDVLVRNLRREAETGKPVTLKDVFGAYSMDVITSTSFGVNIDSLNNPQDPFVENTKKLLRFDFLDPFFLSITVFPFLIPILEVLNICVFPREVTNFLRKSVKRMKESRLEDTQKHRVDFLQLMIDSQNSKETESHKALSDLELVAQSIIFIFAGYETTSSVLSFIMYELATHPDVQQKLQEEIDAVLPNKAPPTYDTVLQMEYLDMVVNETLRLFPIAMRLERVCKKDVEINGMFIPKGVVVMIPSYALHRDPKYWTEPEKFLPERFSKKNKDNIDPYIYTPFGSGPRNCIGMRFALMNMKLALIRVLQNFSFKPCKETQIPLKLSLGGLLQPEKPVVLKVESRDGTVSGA
# Lysosomal acid glucosylceramidase (Homo sapiens), sequence (P04062 whole entry, looked up): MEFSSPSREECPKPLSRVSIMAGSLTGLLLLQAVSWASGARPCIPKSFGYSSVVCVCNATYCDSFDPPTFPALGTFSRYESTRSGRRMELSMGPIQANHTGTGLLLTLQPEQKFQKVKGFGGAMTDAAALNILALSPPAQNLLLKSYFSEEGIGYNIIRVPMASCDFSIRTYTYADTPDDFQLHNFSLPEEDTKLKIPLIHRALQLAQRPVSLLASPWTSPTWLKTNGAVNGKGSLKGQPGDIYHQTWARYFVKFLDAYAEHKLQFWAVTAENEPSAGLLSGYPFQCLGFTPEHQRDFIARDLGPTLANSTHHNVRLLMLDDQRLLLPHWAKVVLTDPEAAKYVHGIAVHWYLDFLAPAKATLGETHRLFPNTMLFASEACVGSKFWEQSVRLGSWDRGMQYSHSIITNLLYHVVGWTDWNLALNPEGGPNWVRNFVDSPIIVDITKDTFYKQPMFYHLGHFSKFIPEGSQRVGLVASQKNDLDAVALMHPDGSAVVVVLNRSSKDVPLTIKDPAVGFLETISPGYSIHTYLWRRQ
# 3',5'-cyclic-AMP phosphodiesterase 4B (Homo sapiens), sequence (Q07343 whole entry, looked up): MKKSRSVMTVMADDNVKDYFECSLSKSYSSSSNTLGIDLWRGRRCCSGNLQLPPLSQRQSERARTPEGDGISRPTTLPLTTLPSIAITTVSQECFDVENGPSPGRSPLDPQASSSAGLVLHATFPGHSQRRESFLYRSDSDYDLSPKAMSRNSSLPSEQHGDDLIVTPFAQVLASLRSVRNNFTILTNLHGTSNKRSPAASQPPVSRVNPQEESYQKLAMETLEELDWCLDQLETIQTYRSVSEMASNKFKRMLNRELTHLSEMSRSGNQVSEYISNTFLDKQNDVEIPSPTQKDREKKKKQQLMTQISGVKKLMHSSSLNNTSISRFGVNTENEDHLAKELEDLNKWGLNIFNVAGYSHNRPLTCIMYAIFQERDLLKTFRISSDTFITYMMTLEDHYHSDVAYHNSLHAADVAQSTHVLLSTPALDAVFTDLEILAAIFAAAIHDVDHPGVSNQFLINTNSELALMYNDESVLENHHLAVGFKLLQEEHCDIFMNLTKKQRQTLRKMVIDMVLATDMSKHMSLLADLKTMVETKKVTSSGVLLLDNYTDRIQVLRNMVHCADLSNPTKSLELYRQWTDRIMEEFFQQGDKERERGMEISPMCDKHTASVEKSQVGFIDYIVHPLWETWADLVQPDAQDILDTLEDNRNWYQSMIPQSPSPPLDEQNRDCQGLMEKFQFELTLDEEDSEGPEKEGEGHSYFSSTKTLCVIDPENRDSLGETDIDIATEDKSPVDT
# Glucocorticoid receptor (Homo sapiens), sequence (P04150 whole entry, looked up, the tested form may be a part): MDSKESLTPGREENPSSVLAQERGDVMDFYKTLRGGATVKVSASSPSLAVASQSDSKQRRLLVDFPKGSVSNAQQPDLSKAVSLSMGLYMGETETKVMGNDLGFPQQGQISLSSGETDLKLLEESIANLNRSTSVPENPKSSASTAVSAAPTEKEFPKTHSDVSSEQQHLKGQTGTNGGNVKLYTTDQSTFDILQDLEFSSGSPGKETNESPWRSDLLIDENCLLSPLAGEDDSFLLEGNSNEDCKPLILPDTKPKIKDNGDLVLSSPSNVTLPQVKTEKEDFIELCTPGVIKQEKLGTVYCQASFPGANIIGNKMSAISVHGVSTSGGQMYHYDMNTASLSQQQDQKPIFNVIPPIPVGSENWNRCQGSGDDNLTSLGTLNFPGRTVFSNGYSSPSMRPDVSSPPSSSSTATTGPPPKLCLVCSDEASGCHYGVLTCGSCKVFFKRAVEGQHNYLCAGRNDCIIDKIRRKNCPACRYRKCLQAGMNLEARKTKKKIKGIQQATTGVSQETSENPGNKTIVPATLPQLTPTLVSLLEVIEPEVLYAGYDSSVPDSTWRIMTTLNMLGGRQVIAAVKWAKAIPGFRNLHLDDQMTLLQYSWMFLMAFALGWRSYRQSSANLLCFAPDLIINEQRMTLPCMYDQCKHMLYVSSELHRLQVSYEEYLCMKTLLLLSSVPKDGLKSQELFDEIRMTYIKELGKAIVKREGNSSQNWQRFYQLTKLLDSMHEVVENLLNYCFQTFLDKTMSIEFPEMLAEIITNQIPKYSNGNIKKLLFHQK
SMILES,Potency [1] [µM],"activity change, negative = inhibition [2] [%]","activity change, negative = inhibition [3] [%]","activity, negative = inhibition [4] [%]",Potency [5] [µM],Potency [6],Potency [7],outcome [8],Potency [9]
COc1ccc(C(=O)N2CCC[C@@]3(CCN(C(=O)Nc4cccc(F)c4)C3)C2)cc1,> 11.4,-10.8,2.1,-4.78,> 46,inactive,inactive,inactive,
O=C(c1csnn1)N1CCC2(CCCN(c3ncccn3)C2)CC1,> 11.4,5.51,2.44,1.38,> 46,inactive,inactive,inactive,
O=C(c1ccco1)N1CCC2(CC1)CN(c1ncccn1)C2,> 11.4,-3.83,0.563,2.05,> 46,inactive,inactive,inactive,15.8 µM (active)
O=C(c1ccco1)N1CCC2(CCCN(c3ncccn3)C2)CC1,> 11.4,3.88,-1.96,-7,> 46,inactive,inactive,inactive,
O=c1cnc2cnc(Oc3ccccc3)nc2n1C[C@H]1CCCO1,> 11.4,-19.1,-3.47,-8.07,> 46,inactive,inactive,inactive,
COCC(=O)N1CCC2(CCN(Cc3cc(C(F)(F)F)cc(C(F)(F)F)c3)CC2)CC1,> 11.4,4.92,-3.18,8.32,> 46,inactive,inactive,inactive,
O=C(c1csnn1)N1CCC[C@@]2(CCN(c3ccccc3)C2)C1,> 11.4,-5.43,-8.4,-7.17,> 46,inactive,inactive,inactive,
COc1ccc(C(=O)N2CCC3(CC2)CCN(c2cccc(-c4ccccc4)c2)CC3)cc1,> 11.4,10.6,-6.4,-19,> 46,inactive,inactive,inactive,
COc1ccc(C(=O)N2CCC[C@@]3(CCN(C)C3)C2)cc1,> 11.4,10.5,-2.06,1.69,> 46,inactive,inactive,inactive,
COc1ccc(NC(=O)N2CC3(CCN(C(=O)c4cccc(F)c4)CC3)C2)cc1,> 11.4,-7.57,-1.23,0.388,> 46,inactive,inactive,inactive,
N#Cc1ccc(CN2CC[C@@]3(CCCN(C(=O)c4ccco4)C3)C2)cc1,> 11.4,0.694,-6.92,12.6,> 46,inactive,inactive,inactive,
O=C(Nc1cccc(F)c1)N1CCC2(CC1)CCN(C(=O)c1cccc(F)c1)CC2,> 11.4,-7.86,3.68,-6.46,> 46,inactive,,inactive,
O=C(Nc1ccccc1)N1CCCC2(CCN(C(=O)c3csnn3)CC2)C1,> 11.4,-9.89,-7.97,-7.07,> 46,inactive,inactive,inactive,inactive
COc1ccc(C(=O)N2CCC[C@@]3(CCN(Cc4nccs4)C3)C2)cc1,> 11.4,-5.52,-6.27,-1.52,> 46,inactive,inactive,inactive,
O=C(c1cccc(F)c1)N1CCC2(CC1)CN(C(c1ccccc1)c1ccccc1)C2,> 11.4,16.8,-27.5,-17.5,> 46,inactive,inactive,inactive,
O=C(Nc1cccc(F)c1)N1CCC2(CC1)CCN(C(=O)c1ccncc1)CC2,> 11.4,-9.1,-6.93,-7.63,> 46,inactive,inactive,inactive,inactive
O=C(c1csnn1)N1CCC[C@@]2(CCN(Cc3ccccc3)C2)C1,> 11.4,-14.5,1.87,-1.23,> 46,inactive,inactive,inactive,
